Screens (PubChem BioAssay)
p53null 32C tox: qHTS Screen for Compounds that Selectively Target Cancer Cells with p53 Mutations: Cytotoxicity of p53 Null Cells at the Permissive Temperature; H1299-neo p53 null cells, ATP luminescence, 24 h, 32C; Potency, µM (doses to about 46.1 µM), inactives show top-dose activity change, negative = cytotoxicity, usual class: cytotoxic; 55,000 tested, 0.62% active;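 also: 0% = DMSO only and -100% = full killing by 100 µM tamoxifen; nearly all actives have a fitted effect of over 55% in size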
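H1299-neo, 600 cells/well; overnight 37C; cpd up to 46 uM, 24 h at 32C; ATPlite luminescence after 20 min RT; normalized to DMSO (0%) and tamoxifen 100 uM (100% kill); Hill-fit AC50.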
p53null 39C kill: qHTS Screen for Compounds that Selectively Target Cancer Cells with p53 Mutations: Cytotoxicity of p53 Null Cells at the Nonpermissive Temperature; 55,000 tested, 0.97% active; H1299 p53-null (neo) cells, 39C, ATPlite viability, 24 h; Potency, µM (titrated, usually from 46.1 µM), for the others: at the highest dose activity, negative = cell killing, most hits filed as cytotoxic;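 also: 0% = DMSO only and -100% = full killing by 100 µM tamoxifen; nearly all actives have a fitted effect of over 50% in size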
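Following overnight plating at 37C (600 cells/well), H1299-neo or H1299-p53A138V cells are dosed up to 46 uM. Incubation lasts 24 hr at 39C before ATP detection.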
S16 F2sN tox: Cell viability qHTS assay in S16 Pmp22-F2sN cells | S16 Pmp22-F2sN Schwann cells viability, CellTiter-Glo, 24 h | Potency, µM (titrated, usually from 57.5 µM), inactives show at the top dose activity change, negative = cytotoxicity, hits mostly cytotoxic | 43,000 tested, 0.48% active; also: nearly all actives have a fitted effect of over 65% in size
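S16 Pmp22-F2sN Schwann cells (500-1,000/well) in phenol-red-free DMEM with 10% FBS received 23 nL compound by pin tool for 24 h at 37 °C. Viability was then read as CellTiter-Glo luminescence after 15 min at room temperature.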
OvCa metastasis: Primary qHTS assay for Inhibitors of ovarian cancer metastasis using an organotypic tumor microenvironment (TME) model. 46,000 tested, 0.1% active. Potency, µM (series often up to 45.8 µM), without a hit: at the highest dose activity change, negative = inhibition, actives largely listed as inhibitors. SKOV3ip1-GFP adhesion/invasion on 3D omental model, fluorescence;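 also: plate controls were DMSO wells for no effect and tomatine positive control wells for full effect; nearly all actives have a fitted effect of over 65% in size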
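Primary human omental fibroblast/mesothelial 3D culture pre-formed 48 h. SKOV3ip1-GFP cells added with compounds (0.36-46 umol/L), incubated 2 h RT/16 h 37 C, fixed; GFP cells quantified at 488/509 nm.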
pS6 MEF inh: Acumen qHTS Assay for Inhibitors of the mTORC1 Signaling Pathway in MEF (Tsc2-/-, p53-/-) Cells: Sytravon; Tsc2-/- p53-/- MEF, phospho-rpS6 immunofluorescence/PI, 24 h; Potency, µM (top dose mostly 38.3 µM), inactives show at the top dose activity change, negative = inhibition, usual class: inhibitors; 44,000 tested, 0.78% active; AID 493208, 2011;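 also: plate controls were DMSO for no effect and rapamycin for full effect; nearly all actives have a fitted effect of over 50% in size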
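Tsc2-/-, p53-/- mouse embryonic fibroblasts (empty-vector line) exposed to compound 24 hrs at 37 C, fixed, immunostained for phospho-rpS6 and counterstained with propidium iodide. Acumen laser scanning gives % positive cells from Alexa 488/PI ratio, thresholded using 7.5 nM rapamycin; PI count gives viability.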
PMP22 txn prim: Cell-based coincidence reporter assay to measure PMP22 gene transcription in S16 Pmp22-F2sN cells - Primary screen. 43,000 tested, 2% active. S16 Pmp22-F2sN Schwann cells (luciferase reporters placed in the Pmp22 gene), FLuc/NLuc coincidence luminescence, 24 h. Potency, µM (titrated, usually from 57.5 µM), for inactives: at the top dose activity change, negative = inhibition, hits mostly inhibitors; active = clear falling dose curves in both reporters; inconclusive = both reporters move, but less clearly or upward; inactive = either reporter flat; the % is the NLuc reporter signal
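Reporter cells (S16 Pmp22-F2sN, 500–1,000 per well) exposed to compounds for 24 h, 37C, 5% CO2; lysis with FLuc read after 10 min, then Stop&Glo and NLuc read after 10 min.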
An asterisk follows results filed as active; i = inactive; ? = inconclusive; · = no result given; [ ] = remark or other dose. Most compounds without a hit are left out; they make up all but 3.1% or so of the library. Unless noted, calls follow the shape of the dose curve; as a rule, active = well fitted curve in the direction sought with a large enough effect; inconclusive = small, poorly fitted or top-dose-only effect, or another doubt; inactive = no such curve, though single readings can be large; an effect the other way counts as inactive or inconclusive. Unless noted, % is scaled to controls: 0 for no effect and ±100 for the full control effect; potency is read from the fitted curve at half-maximal effect.

SMILES | p53null 32C tox | p53null 39C kill | S16 F2sN tox | OvCa metastasis | pS6 MEF inh | PMP22 txn prim
COc1ccc(/C=C\c2onc(C)c2S(=O)(=O)N2CCC(C(=O)Nc3ccc(Cl)cc3)CC2)cc1 | -5% | 10µM* | 13% | 4% | -11% | -7%
Cc1cccc(NC(=O)c2cc(-c3ccc4c(c3)OCCO4)on2)c1 | 1.3µM* | 1.3µM* | -2% | -1% | -16% | -9%
C[C@@H]1CCO[C@H]2Cn3cc(C(=O)NCc4ccc(F)cc4F)c(=O)c(O)c3C(=O)N12 | · | · | · | 0% | · | ·
Cc1noc(/C=C/N(C)C)c1S(=O)(=O)N1CCCC(C(=O)Nc2ccc(F)cc2F)C1 (stereo unspecified) | 36% | 18% | 2% | -6% | 18µM* | -40%
CCOc1ccc(-c2oc3ccc(C)cc3c(=O)c2O)cc1 | -9% | -26% | -2% | -2% | 8% | 7%
CC(C)CCOc1ccc(C2N=C(N)Nc3nc4ccccc4n32)cc1 (stereo unspecified) | · | · | -7% | 13µM* | ? | ?
Cc1ccc(CCNC(=O)c2ccc3c(c2)nc2n3CCOC2)cc1 | -5% | -10% | 18% | -21% | -5% | -1%
CCOc1ccc(Nc2nc(Nc3ccc(OCC)cc3)nc(N3CCOCC3)n2)cc1 | 2% | 0% | 4% | -8% | 2.3µM* | 5%
Cc1ccc(C)n1-c1ccccc1N | 13µM* | ? | · | · | · | ·
Nc1nccc(-c2ccc3noc(-c4ccc(Cl)cc4)c3c2)n1 | · | · | · | -13% | · | ·
O=C(Nc1ccc(OC(F)(F)F)cc1)c1sccc1NCc1ccnc2ccccc12 | · | · | · | 1% | · | ·
Cc1ccc(C(=O)Nc2ccc(C(=O)OCc3cc(=O)n4ccsc4n3)cc2)cc1 | -1% | -1% | 8% | i | 0% | -3%
CC1COC2(CCN(c3nc(=O)c4cc(C(F)(F)F)cc([N+](=O)[O-])c4s3)CC2)O1 (stereo unspecified) | · | · | · | -5% | · | ·
CC(=O)Nc1ccc(S(=O)(=O)Nc2cccc(-c3ccc(N4CCCCCC4)nn3)c2)cc1 | ? | ? | · | i | -1% | ·
CC(C)(C(=O)NCC(F)(F)C(F)(F)F)C(=O)N[C@@H]1C(=O)Nc2ccccc2-c2ccccc21 | · | · | · | -26% | · | ·
CC(C)OC(=O)[C@H](C)N[P@](=O)(OC[C@H]1O[C@@H](n2ccc(=O)[nH]c2=O)[C@](C)(F)[C@H]1O)Oc1ccccc1 | · | · | · | 1% | · | ·
COc1cc(-c2nc3cnccn3c2Nc2ccc(C(C)C)cc2)ccc1O | ? | 16µM* | ? | -22% | 15µM* | ?
COc1ccc(CC(=O)Nc2sc3c(c2C(=O)Nc2ccccc2)CCCCC3)cc1 | -8% | ? | ? | i | 4.6µM* | ?
O=C(Nc1ccccc1C(F)(F)F)c1cc2ccccn2n1 | 7.9µM* | 10µM* | · | 4% | 3% | ·
Cc1ccc(NC(=O)Cn2c(=O)n(Cc3ccco3)c(=O)c3ccc(C(=O)NC4CCCC4)cc32)c(C)c1 | -3% | -18% | 5% | -12% | -2% | ?
CC(C)(N)C(=O)N[C@H](COCc1ccccc1)C(=O)N1CCC2(CC1)CN(S(C)(=O)=O)c1ccccc12 | · | · | · | 24% | · | ·
Cc1cccc(C)c1OCC(=O)Nc1c(C(=O)c2ccccc2)oc2ccccc12 | 1% | -19% | 6% | 10µM* | -9% | -22%
Cc1c(C(=O)OC2CCCCCC2)[nH]c2c1C(=O)CC(c1ccccc1Cl)C2 (stereo unspecified) | 25% | 24% | -22% | -20% | -25% | ?
Cc1ccc(S(=O)(=O)NCCc2nnc3ccc(SCc4ccccc4C)nn23)cc1 | 5% | 16µM* | -1% | -1% | 3% | -28%
